Results on 36 compounds are retold here after PubChem BioAssay (EPA / NIEHS).

Results filed as inconclusive are left out. Some structures have more than one record in an assay (separate samples or runs), and their calls can disagree. Active and inactive are the calls of the source. How the source made its calls: active means hit-call score of the fitted dose curve at least 0.9, where 1 is the maximum; inconclusive means response in the unintended direction; inactive means score below 0.9.

A short description of the first test: ATG_XTT_Cytotoxicity: Cytotoxicity Assessment in the Attagene TRANS-FACTORIAL HepG2 Assay (AID 2283584).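 On AC50: XTT signal for cell number as viability in transfected HepG2 cells; cells exposed to compound for 24 h before reading; active means loss of viability signal versus DMSO baseline.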 A digest of the protocol:
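Transfect HepG2 with GAL4-UAS reporter units, dose compound, incubate 24 h, then measure viable cell number by XTT. Fit concentration response against DMSO baseline.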
`CCCCOC(=O)C(C)CC` (stereo unspecified): the call was inactive.

Consider `Nc1ccc(Cl)c(N)c1`, for which the outcome was inactive.

In the case of `CCCCCCCCCCCCC`, the compound was classed as inactive.

With `c1ccc(Nc2cccc3ccccc23)cc1`, the result was inactive.

On to `CCc1cccc(C)c1N(C(=O)CS(=O)(=O)O)C(C)COC` (stereo unspecified), for which the result was inactive.

Turning to `NC(=O)Nc1ccccc1`, the outcome was inactive.

As for `CC1=CC=C(C(C)C)CC1`, the compound was classed as inactive.

In the case of `CC1=CCC(C(C)C)C=C1` (stereo unspecified), the result was inactive.

Consider `CCCCC/C=C\C/C=C\CCCCCCCC(=O)O`, for which the compound was classed as inactive.

For the compound `Nc1cccc(N)n1`, the compound was classed as inactive.

Regarding `c1ccc2sc(SSN3CCOCC3)nc2c1`, the compound was classed as inactive.

Consider `CCN(CC)c1cccc(C)c1`, for which the call was inactive.

In the case of `CC(=O)CCC1=C(C)CCCC1(C)C`, the compound was called inactive.

As to `CC(C=O)c1ccccc1` (stereo unspecified), the compound was classed as inactive.

In the case of `CCCCCCCCCCCCCc1ccccc1`, the compound was called inactive.

With `CCCCCCCCCCCC(=O)OCC`, the compound was classed as inactive.

Turning to `Cc1cc(C)n(CO)n1`, the outcome was inactive.

Turning to `Oc1ccccc1Cc1ccccc1O`, the result was inactive.

`COc1ccc(C(=O)/C(Br)=C\C(=O)O)cc1`: the compound was called inactive.

With `C=C(C)C(=O)OCC(O)COc1ccc(C(C)(C)c2ccc(OCC(O)COC(=O)C(=C)C)cc2)cc1` (stereo unspecified), the call was inactive.

Regarding `CC(CC=O)CC(C)(C)C` (stereo unspecified), the compound was called inactive.

For the compound `C=CCOC(=O)c1ccc(C(=O)OCC=C)c(C(=O)OCC=C)c1`, the compound was called inactive.

Take `CC1CCC(C(C)(C)S)C(=O)C1` (stereo unspecified): the compound was called inactive.

With `C=CC(C)(O)CC/C=C(\C)CC` (stereo unspecified), the outcome was inactive.

On to `CC(Cl)COP(=O)(OCC(C)Cl)OCC(C)Cl` (stereo unspecified), for which the outcome was inactive.

Consider `CC(C)CO`, for which the compound was called inactive.

For the compound `CCCSSCCC`, the call was inactive.

In the case of `CCCCCCCCCCCC(=O)N(C)CC(=O)O`, the compound was classed as inactive.

On to `Oc1ccc(-c2ccccc2)c(Cl)c1`, for which the AC50 is 159 µM (active) and the call was inactive.

Consider `COc1ccc(-c2coc3cc(O)cc(O)c3c2=O)cc1`, for which the call was inactive.

With `CCOC(=O)OC(=O)OCC`, the compound was classed as inactive.

Regarding `CCCCCCCCCC[N+](C)(CCCCCCCCCC)CCC[Si](OC)(OC)OC`, the AC50 is 43.9 µM (active).

`CCOB(OCC)OCC`: the compound was called inactive.

Take `C1CCSC1`: the compound was called inactive.

Take `CCCCCCCC(=O)OCC`: the outcome was inactive.

As to `O=C(Oc1ccccc1)c1ccccc1O`, the compound was called inactive.

Another test is described as follows: TOX21_p53_BLA_p2_viability: Viability Assessment in the Tox21 HCT-116 p53 Agonism Beta-lactamase Assay, Phase 2 (AID 2283591).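 Further: compound exposure lasted 16 h at 37 °C; actives lower the ATP signal meaning cytotoxicity.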 A digest of the protocol:
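HCT-116 p53-bla cells (4000/well) rested 5 h at 37C, then received compounds in DMSO (217-fold dilution) for 16 h at 37C, 5% CO2. After the CCF4 read, CellTiter-Glo was added; ATP luminescence was read after 30 min at room temperature.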
`CCCCOC(=O)C(C)CC` (stereo unspecified): the compound was called inactive.

With `CCCCCCCCCCCCC`, the result was inactive.

Regarding `c1ccc(Nc2cccc3ccccc23)cc1`, the AC50 was 71.1 µM (active) and the compound was called inactive.

As to `NC(=O)Nc1ccccc1`, the call was inactive.

For `CC1=CCC(C(C)C)C=C1` (stereo unspecified), the compound was classed as inactive.

`CCCCC/C=C\C/C=C\CCCCCCCC(=O)O`: the AC50 is 41.5 µM (active) and the result was inactive.

With `CCCCCCCCCCCC(=O)OCC`, the call was inactive.

With `Cc1cc(C)n(CO)n1`, the compound was classed as inactive.

For `Oc1ccccc1Cc1ccccc1O`, the outcome was inactive.

For `COc1ccc(C(=O)/C(Br)=C\C(=O)O)cc1`, the AC50 was 86.2 µM (active) and the compound was called inactive.

For the compound `C=C(C)C(=O)OCC(O)COc1ccc(C(C)(C)c2ccc(OCC(O)COC(=O)C(=C)C)cc2)cc1` (stereo unspecified), the AC50 is 69.2 µM (active).

For the compound `CC(CC=O)CC(C)(C)C` (stereo unspecified), the call was inactive.

Turning to `CC(Cl)COP(=O)(OCC(C)Cl)OCC(C)Cl` (stereo unspecified), the compound was called inactive.

Take `Oc1ccc(-c2ccccc2)c(Cl)c1`: the compound was classed as inactive.

As to `COc1ccc(-c2coc3cc(O)cc(O)c3c2=O)cc1`, the AC50 was 68.5 µM (active) and the compound was called inactive.
